A3A deaminase: inhibitors of human APOBEC3A DNA deaminase. AID 493011. inhibition, % at 20 µM. recombinant A3A, FAM/TAMRA ssDNA deamination fluorescence. 330,000 compounds, 0.41% hits. P31941;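 active means at least 40% inhibition at 20 µM here, with at most 30% in a related deaminase screen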;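 further: plate controls were A3A with DMSO for no effect and wells lacking A3A enzyme for full effect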
Target sequence (P31941 whole entry, looked up): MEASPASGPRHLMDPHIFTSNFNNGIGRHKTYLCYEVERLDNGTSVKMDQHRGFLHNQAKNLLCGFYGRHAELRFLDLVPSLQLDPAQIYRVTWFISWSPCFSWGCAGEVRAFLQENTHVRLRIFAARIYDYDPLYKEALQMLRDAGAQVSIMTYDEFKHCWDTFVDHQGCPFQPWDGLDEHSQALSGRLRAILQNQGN
Fh CTSL1 inh: counter-screen for PFM18AAP inhibitors: inhibitors of F. hepatica cathepsin L1. recombinant F. hepatica cathepsin L1, Z-Leu-Arg-MCA fluorescence. inhibition, % at 5.96 µM. 300,000 compounds, 0.49% hits;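 active means inhibition above the mean of all tested compounds plus 3 SD, set per screening campaign, cut at about 17% in these data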;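 further: 0% = plate median of test compound wells and 100% = 1 µM Z-Phe-Ala-diazomethylketone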
APOBEC3G inh: APOBEC3G (human) deaminase inhibition; Q9HC16; recombinant A3G, ssDNA deamination FAM/TAMRA fluorescence; inhibition, % at 20 µM; 330,000 compounds, 0.28% hits;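 active means inhibition of at least 40% at 20 µM, with no more than 30% in the related APOBEC3A deaminase screen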;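 further: plate controls were DMSO wells with A3G for no effect and wells lacking A3G enzyme for full effect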
HGIII-sPLA2 inh: Inhibits HGIII-sPLA2 liposome hydrolysis, primary screen; Q9NZ20; QFRET BODIPY PC-A2 liposome hydrolysis, fluorescence; inhibition, % at 12.2 µM; 370,000 compounds, 0.56% hits;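 active means inhibition above mean plus 3 SD of compounds lying within the high and low control bounds, cut at about 19% in these data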;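 further: 0% = median of test compound wells and 100% = no enzyme DMSO wells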
NALP1 yeast inh: NALP1 inhibition | 280,000 compounds, 0.61% hits | AID 2071 | inhibition, % at 10 µM | S. cerevisiae NALP1/ASC/caspase-1 growth, X-gal OD620, 72 h; in the data active means inhibition mostly above about 24%, no sharp cut-off; inactive means mostly below about 32%
APOBEC3G confirm: confirmation of human APOBEC3G DNA deaminase inhibitors. shares compounds with APOBEC3G inh. recombinant A3G ssDNA deaminase, UDG/FAM-TAMRA fluorescence. inhibition, % at 20 µM. 890 compounds, 72% hits. AID 493152;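 active means inhibition reaching a set limit in any replicate at 20 µM, the limit being 80% of the first screen's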
UDG A3G counter: E. coli UDG inhibition in APOBEC3G counter-screen; inhibition, % at 20 µM; 710 tested, under 10 active; UDG counterscreen, FAM/TAMRA oligo fluorescence; shares compounds with APOBEC3G inh;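 active means compounds giving 40% or more inhibition at 20 µM in any one of the three replicates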;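 further: plate controls were DMSO wells with UDG and oligo for no effect and DMSO wells lacking both for full effect; inhibitors lower the FAM signal released by uracil excision and alkaline cleavage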
Target sequence (P12295 whole entry, looked up): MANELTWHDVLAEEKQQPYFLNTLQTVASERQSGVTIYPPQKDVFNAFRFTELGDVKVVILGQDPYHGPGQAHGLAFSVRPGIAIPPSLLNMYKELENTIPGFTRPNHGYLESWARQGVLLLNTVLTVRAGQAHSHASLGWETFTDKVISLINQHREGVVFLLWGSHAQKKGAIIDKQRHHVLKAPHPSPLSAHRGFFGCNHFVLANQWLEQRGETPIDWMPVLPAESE
An asterisk follows results filed as active; · = no result given. Only some compounds are listed: those with a hit (about 2% of all), similar ones and a draw of the others.

SMILES | A3A deaminase | Fh CTSL1 inh | APOBEC3G inh | HGIII-sPLA2 inh | NALP1 yeast inh | APOBEC3G confirm | UDG A3G counter
CC(C)NC(=O)NC(=O)COC(=O)c1ccc([N+](=O)[O-])cc1Cl | 1.7 | 0.5 | 9.0 | 5.2 | -2.4 | · | ·
O=C(Cc1c(Cl)cccc1Cl)NCCc1ccc(Cl)cc1 | -3.3 | -1.4 | -10.3 | -3.3 | 24.1 | · | ·
C=CCn1c(-c2cc(Cl)ccc2OC)n[nH]c1=S | -4.9 | -0.8 | 45.7* | 1.2 | 3.6 | 81.1* | 1.6
CCOC(=O)N1CCN(C(=O)C[C@H]2C[C@@]3(C(=O)OC)C(=C[C@H](C(C)C)O[C@@H]3C3CC3)N(CCc3ccc(OC)c(OC)c3)C2=O)CC1 | · | · | · | -6.7 | · | · | ·
Nn1c(-c2cccc(Br)c2)n[nH]c1=S | -19.1 | 1.5 | 58.5* | 12.1 | 0.0 | 79.8* | -4.4
CN(C)c1ccc([N+](=O)[O-])cc1C(=O)NCC(c1ccco1)N(C)C (centres undefined) | -3.6 | 4.8 | -9.6 | 2.1 | 15.3 | · | ·
N#Cc1ccc(CSc2nc3sc4c(c3c(=O)n2-c2ccc(Br)cc2)CCCC4)cc1 | · | · | · | 13.8 | · | · | ·
S=c1[nH]nc(Cc2cccs2)n1-c1ccccc1 | 1.4 | 6.6 | 56.5* | 9.0 | 7.0 | 58.9* | -2.9
Cc1cc(-c2n[nH]c(=S)n2/N=C/c2ccc(C)s2)n[nH]1 | 5.2 | 3.5 | 54.9* | 18.2 | 25.4 | 72.2* | -3.2
Cc1n[nH]c(=S)n1/N=C/c1c(O)ccc2ccccc12 | -3.3 | 5.4 | 45.8* | 0.8 | -10.1 | 84.9* | -2.1
Cc1ccc(N2CSC3=C(C#N)C(c4cccs4)CC(=O)N3C2)cc1 (centres undefined) | 13.1 | -2.7 | 45.2* | -4.4 | 4.1 | 58.5* | -2.5
CC1(C)CC(=O)c2cn3c(nc2C1)nc1ccccc13 | -0.9 | -0.4 | -1.2 | 0.2 | 3.8 | · | ·
S=c1[nH]nc(-c2ccco2)n1-c1ccc(Br)cc1 | -0.9 | -1.2 | 42.0* | 15.9 | · | 69.0* | -3.4
O=c1c2ccccc2n(Cc2ccno2)n1[C@@H](Cc1ccccc1)Cn1cc(-c2ccc(-c3ccccc3)cc2)nn1 | · | · | · | 0.0 | · | · | ·
Cc1ccc(C(=O)c2c(NC(=O)CSc3nnc(N)s3)sc3c2CCCC3)cc1 | 0.1 | -1.4 | 45.1* | -24.9 | 14.0 | -2.7 | ·
C=CCN=C1NC(c2ccc(Cl)cc2)C(C(=O)OC)=C(C)N1C (centres undefined) | · | · | · | 1.7 | · | · | ·
c1ccc(Cn2c(SCC3CCC3)nnc2-c2cccnc2)cc1 | · | · | · | 3.2 | · | · | ·
O=C(COC(=O)c1ccc(O)cc1)Nc1cccc(S(=O)(=O)NC2=NCCCCC2)c1 | -4.6 | -9.4 | 2.3 | -7.1 | 15.8 | · | ·
O=[N+]([O-])c1cccc(/C=N/n2c(COc3ccccc3)n[nH]c2=S)c1 | 0.2 | 2.0 | 59.2* | 5.3 | -1.6 | 73.2* | -2.6
COc1cccc(CN(C(=O)c2ccco2)C2CCS(=O)(=O)C2)c1 (centres undefined) | -8.2 | 3.8 | -7.5 | 7.2 | 11.7 | · | ·
CCOc1ccc(Nc2nc3cc(S(=O)(=O)N(CC)CC)ccc3o2)cc1 | 1.8 | -5.0 | 49.5* | · | 12.1 | 61.5* | -1.1
Cc1csc(SCC(=O)Nc2sc3c(c2C#N)CCC3)n1 | 5.9 | -5.2 | 41.8* | 1.5 | 7.7 | 6.8 | ·
N/C(=N\c1nc2ccccc2o1)NC(=O)c1ccccc1 | -0.3 | -0.5 | 61.2* | 1.3 | -1.7 | -2.2 | 0.7
FC(F)(F)c1ccccc1Cn1ccc2ccc(-c3ccc4ccn(Cc5ccccc5)c4c3)cc21 | · | · | · | 1.4 | · | · | ·
CCN1CCCCC(NC(=O)c2ccc(C)cc2)C1=O (centres undefined) | · | · | · | 3.4 | · | · | ·
C=CCn1c(-c2csc3ccccc23)n[nH]c1=S | 7.2 | 2.8 | 43.0* | 13.7 | 3.9 | 30.6 | ·
O=C1c2ccsc2SCCN1Cc1ccc(Cl)cc1 | -2.4 | -0.1 | -6.2 | -5.0 | -4.9 | · | ·
O=C(/C=C/c1cccs1)Nc1ccc([N+](=O)[O-])cc1 | -2.0 | 3.8 | -5.9 | -3.4 | 9.8 | · | ·
C=CCn1c(-c2ccc([N+](=O)[O-])cc2)n[nH]c1=S | -5.8 | -4.3 | 45.4* | 10.5 | 28.1 | 78.1* | 0.4
O=C1C(=O)N(CCO)C(c2ccc(Br)cc2)/C1=C(\O)c1ccccc1 (centres undefined) | -6.8 | 0.1 | 44.8* | -8.7 | -10.1 | -59.2 | -1.6

From PubChem
